Drawing on PubChem BioAssay AID1645853 (Buhrlage Lab, Dana-Farber Cancer Institute and Novartis …, 2021), this text covers inhibition for 56 compounds.

In all, about 47,000 compounds went through this assay and about 2,000 (4.3%) were called active. The full list was thinned out, with actives kept by preference. Unmarked numbers belong to inactive results. Cut-off read from the data, not from the text of the source: active = inhibition above about 30%; inactive = the rest.

The target of the assay is Ubiquitin carboxyl-terminal hydrolase 8 (Homo sapiens) (UniProt P40818). Put plainly: inhibitors of human USP8 deubiquitinase (AID 1645853). Particulars: purified USP8, Ub-rhodamine cleavage fluorescence, 30 min; at 20 µM; hits give high values.
Sequence of Ubiquitin carboxyl-terminal hydrolase 8 (Homo sapiens) (P40818 whole entry, looked up): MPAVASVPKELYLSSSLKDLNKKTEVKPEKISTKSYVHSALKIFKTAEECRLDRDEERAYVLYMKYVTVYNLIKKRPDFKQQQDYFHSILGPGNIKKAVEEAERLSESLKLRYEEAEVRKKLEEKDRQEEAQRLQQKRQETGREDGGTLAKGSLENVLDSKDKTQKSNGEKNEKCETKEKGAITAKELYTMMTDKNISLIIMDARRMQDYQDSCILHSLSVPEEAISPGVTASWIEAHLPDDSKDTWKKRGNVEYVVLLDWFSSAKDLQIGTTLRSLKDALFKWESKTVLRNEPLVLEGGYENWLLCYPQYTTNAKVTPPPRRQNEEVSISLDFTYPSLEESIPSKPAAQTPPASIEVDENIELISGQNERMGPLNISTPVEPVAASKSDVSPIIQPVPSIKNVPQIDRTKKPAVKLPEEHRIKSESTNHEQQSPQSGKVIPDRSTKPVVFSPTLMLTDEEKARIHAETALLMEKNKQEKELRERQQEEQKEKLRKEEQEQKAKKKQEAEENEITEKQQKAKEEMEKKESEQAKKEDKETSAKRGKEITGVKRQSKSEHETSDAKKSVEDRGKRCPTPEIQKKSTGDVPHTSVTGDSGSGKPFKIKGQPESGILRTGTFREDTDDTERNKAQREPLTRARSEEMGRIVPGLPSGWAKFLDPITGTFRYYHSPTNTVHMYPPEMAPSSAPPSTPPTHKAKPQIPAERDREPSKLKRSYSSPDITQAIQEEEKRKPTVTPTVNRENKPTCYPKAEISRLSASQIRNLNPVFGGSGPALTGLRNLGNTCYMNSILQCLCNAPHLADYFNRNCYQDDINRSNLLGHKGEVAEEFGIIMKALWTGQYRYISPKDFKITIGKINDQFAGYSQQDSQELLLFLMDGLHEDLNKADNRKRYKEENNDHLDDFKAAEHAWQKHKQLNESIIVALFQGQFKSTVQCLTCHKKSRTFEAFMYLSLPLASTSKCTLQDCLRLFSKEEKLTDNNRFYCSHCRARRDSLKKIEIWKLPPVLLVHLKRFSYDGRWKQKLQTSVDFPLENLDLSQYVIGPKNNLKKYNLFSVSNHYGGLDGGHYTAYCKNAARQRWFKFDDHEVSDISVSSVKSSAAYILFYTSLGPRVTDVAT
By inhibition is commonly meant the drop in the measured response relative to a control, in per cent. In the case of `COc1cc(C(=O)N(c2ccccn2)C2CCCCC2)cc(OC)c1OC`, the inhibition was -3.54%.

In the case of `Cc1ccc(-n2c3c(c(=O)[nH]c2=O)CN(Cc2ccco2)CN3)cc1`, the inhibition was -10.7%.

`Cc1ccc(N2C(=O)CN(S(=O)(=O)c3ccccc3)CC2(C)C(=O)NCCC(C)C)cc1C` (stereo unspecified): the inhibition was 6.01%.

`CC(CS(=O)(=O)c1ccc2c(c1)NC(=O)CCS2)C(=O)N1CCc2ccccc21` (stereo unspecified): the inhibition was -14%.

Consider `CCOC(=O)c1cc2c(ccn2C)n1CC(=O)N1CCC(C)CC1`, for which the inhibition is -57.3%.

As to `O=C(Nc1ccc2c(c1)OCO2)N1CCCCCC1`, the inhibition is 5.28%.

With `Cc1ccc(C)c(NC(=O)c2cn(C)cc3c(=O)n(-c4ccccc4)nc2-3)c1`, the inhibition was -13.8%.

Take `CN1C(=O)C(C)(C)COc2ccc(NS(=O)(=O)c3cccc(F)c3)cc21`: the inhibition is 11.7%.

In the case of `COc1ccc(-c2nc(-c3cccs3)no2)cc1OC`, the inhibition was -15.4%.

With `COc1cccc(CNC(=O)N2CCN(Cc3ccc4nccnc4c3)CC2)c1`, the inhibition was -8.24%.

For the compound `O=S(=O)(c1ccccc1)n1nc(-c2cccnc2)nc1NCc1ccc(Cl)cc1`, the inhibition is 3.57%.

Consider `CCS(=O)(=O)N1CC(=O)N(c2cccc(OC)c2)C(C)(C(=O)NCc2ccccc2)C1` (stereo unspecified), for which the inhibition was -0.355%.

Regarding `COCCn1c(=O)[nH]c2cc(C(=O)N3CCC(Cc4ccccc4)CC3)ccc2c1=O`, the inhibition is -0.0121%.

On to `COc1ccccc1CNC(=O)c1ccc(-n2nc(C)c3c2CCCC3=O)cc1`, for which the inhibition is 1.29%.

Take `O=C(CCCn1c(=O)c2ccccc2n(Cc2ccccc2F)c1=O)NC1CCCC1`: the inhibition is 5.2%.

With `O=C(Cn1cccc(-c2nc(-c3ccccc3)no2)c1=O)Nc1ccccc1F`, the inhibition is 90.4% (active).

Consider `O=C(Nc1ccc2cn[nH]c2c1)c1cnn(-c2ccccc2)n1`, for which the inhibition is 59.1% (active).

Regarding `Cc1[nH]c(C)c(S(=O)(=O)NC2CC2)c1-c1nc(C2CC2)no1`, the inhibition was -17.3%.

With `CC(C)(C)c1nn(-c2ccccc2)c2[nH]c(=O)c(CNCCc3ccccc3)cc12`, the inhibition was 85% (active).

Turning to `Cc1ccc(NC(=O)NCc2nnnn2-c2ccccc2)cc1C`, the inhibition was 0.496%.

With `CCc1cccc(C)c1NC(=O)CSc1nc2c(c(=O)[nH]1)CCCC2`, the inhibition was 18%.

Consider `Cc1ccc(S(=O)(=O)N(CC(=O)NC(C)c2ccccc2)Cc2ccccc2F)cc1` (stereo unspecified), for which the inhibition is 5.32%.

With `CC1CCN(S(=O)(=O)CC(F)(F)F)Cc2nc3ccccc3n21` (stereo unspecified), the inhibition was -0.0013%.

Consider `O=C(NCc1ccccc1)c1nc[nH]c1C(=O)NCc1cccc(C(F)(F)F)c1`, for which the inhibition is -114%.

In the case of `COc1ccc(-c2nc3c(c(=O)c4ccccc4n3C)c(=O)n2CCc2ccc(OC)c(OC)c2)cc1`, the inhibition is 33.9% (active).

Consider `Fc1ccc(-n2cc(-c3ccccc3)c3c(NCc4ccco4)ncnc32)cc1`, for which the inhibition was 5.27%.

In the case of `COc1cccc(CNC(=O)Cn2cnc(S(=O)(=O)N3CCCC3)c2)c1`, the inhibition is 19%.

As for `Cc1ccc(-c2ncc(C(=O)Nc3ccccc3C)c(-c3ccncc3)n2)cc1`, the inhibition was 41% (active).

On to `CC1(C)[C@H](Cc2cc(-c3ccccc3)on2)C[C@@H]1NC(=O)C1CC1`, for which the inhibition was -0.801%.

As to `COCCN1C(=O)Cc2c(C)nc(C3(C)CCCN(c4ccnc(C)n4)C3)nc21` (stereo unspecified), the inhibition is 30.4% (active).

Take `Cc1ccccc1-c1nc(-c2cccc(OCC(=O)N3CCOCC3)c2)no1`: the inhibition was 7.89%.

For `Cc1ccc(-c2nnc(CCC(=O)O)o2)cc1`, the inhibition was 3.95%.

Take `COc1ccccc1CNC(=O)c1ccccc1N1C(=O)[C@@H]2Cc3c([nH]c4ccccc34)C(C)N2C1=O` (stereo partly specified): the inhibition is -25.4%.

With `Cc1noc(C)c1S(=O)(=O)NCc1ccc2c(c1)CCN2C(=O)C(C)C`, the inhibition was 21.9%.

For `O=c1[nH]c(-c2ccccn2)nc2c1CCN(Cc1cnn(-c3ccc(F)cc3)c1)C2`, the inhibition is -247%.

For the compound `COc1cccc(C2C(C(=O)Nc3ccccc3C)=C(C)Nc3ncnn32)c1OCc1ccccc1` (stereo unspecified), the inhibition was -22.6%.

For `O=S(=O)(Nc1ccc(N2CCOCC2)cc1)c1cccc2cccnc12`, the inhibition is -35.6%.

Consider `CCN(C)C(=O)c1cc(-c2ccn(-c3ccccc3)n2)n2ccccc12`, for which the inhibition is -39.1%.

In the case of `COc1ccc(N2CC(c3nnc(NC(=O)CCc4ccccc4)s3)CC2=O)cc1` (stereo unspecified), the inhibition is 43.3% (active).

As to `Clc1ccccc1C1SCC2=Nc3ccccc3CN21` (stereo unspecified), the inhibition is -101%.

With `COc1cccc(CNC(=O)c2ccc3c(=O)nc4c(-c5ccccc5)n[nH]n4c3c2)c1`, the inhibition was 71.8% (active).

For `COC(=O)c1cc2sc(Cl)cc2n1Cc1cc(=O)n2ccccc2n1`, the inhibition was -9.48%.

Consider `COc1ccccc1CNC(=O)c1c(O)c2cccnc2n(-c2ccccc2)c1=O`, for which the inhibition is 80.6% (active).

On to `COCCn1cnc2c(-c3ccccc3)cn(CC(=O)NCc3ccccc3)c2c1=O`, for which the inhibition was 0.16%.

In the case of `O=S1(=O)c2ccccc2O[C@H]2CCN(c3ncccn3)CC[C@@H]2N1Cc1cccnc1`, the inhibition was -15.4%.

Take `COc1ccc(OCC(=O)Nc2noc(-c3ccccc3)n2)cc1`: the inhibition is 15.1%.

Take `O=C(CCc1csc(NC(=O)c2ccc(=O)[nH]c2)n1)NCCc1c[nH]c2ccccc12`: the inhibition was 62.3% (active).

Take `Cc1ccc(-c2nn(-c3ccccc3)cc2CNCc2cccnc2)cc1`: the inhibition was -268%.

For `COc1ccc(-c2ocnc2C(=O)NCc2ccc(OC)c(OC)c2)cc1`, the inhibition was 3.07%.

As for `Cc1ccc(Cn2cc(-c3noc(-c4ccccn4)n3)nn2)cc1`, the inhibition is -56.3%.

As for `CCc1ccc(S(=O)(=O)N2CCN=C2N2CCCCC2)cc1`, the inhibition was -0.222%.

Regarding `COc1ccc(C(=O)N2CCc3cc4ccccc4nc32)cc1OC`, the inhibition is -4.03%.

As to `CN(C)c1ccc(S(=O)(=O)NCC(=O)NCC2CCCCC2)cc1[N+](=O)[O-]`, the inhibition was -110%.

Regarding `CCCNc1nc(Nc2ccc(OC)cc2)c2cnn(C)c2n1`, the inhibition is -0.418%.

Regarding `O=C(NCCC(=O)N1CCC2(CC1)NCCc1[nH]cnc12)c1ccc(-c2ccccc2)cc1`, the inhibition is 34.7% (active).

`COc1ccc(CCNC(=O)CCCn2c(=O)c3ccccc3n(CC(=O)OCc3ccccc3)c2=O)cc1OC`: the inhibition is 1.77%.
